Screening results as filed in PubChem BioAssay.
Sampled rows, rich in hits. Any-hit rate of the full collection: about 4.1%.
hgDAF12 agonist: H. glycines DAF-12 receptor agonists, primary screen, cell-based, luminescence, HEK293, GAL4 fusion, UAS-luciferase; HEK293 GAL4-hgDAF12 UAS-luciferase reporter, agonist luminescence; normalized to butyrate control; Nuclear hormone receptor DAF-12 (Heterodera glycines), GAL4 fusion; activation, % at 6.8 µM; 370,000 compounds, 1.8% hits;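 active = activation above a cutoff set at the mean of all screened compounds plus 3 SD, cut at about 10% in these data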
hcDAF-12 act: H. contortus DAF-12 nuclear receptor activators, primary screen, cell-based, luminescence, HEK293, lit1-tk-luc reporter | HEK293 hcDAF-12 lit1-tk-luc reporter; 0% DMSO, 100% Δ7-dafachronic acid | activation, % at 6.8 µM | 370,000 compounds, 1.4% hits | AID 652067, 2013;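 active = activation above the mean of all tested compounds plus 3 SD, cut at about 5.5% in these data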
ssDAF12 agonist: S. stercoralis DAF-12 nuclear receptor activators, primary screen, cell-based, luminescence, HEK293, GRIP1 co-expression, lit1-tk-luc; 370,000 compounds, 1% hits; activation, % at 6.8 µM; AID 652126, 2013; Nuclear hormone receptor DAF-12 (Strongyloides stercoralis); HEK293 ssDAF-12/GRIP1 lit1-tk-luc reporter; % of 3 µM dafachronic acid response;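 active = activation above the mean over all tested compounds plus 3 SD, cut at about 0.9% in these data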
DAX1 inh-1: DAX1 (NR0B1) inhibitors, primary screen, cell-based, HEK293, Gal4-DAX1, luciferase luminescence; HEK293 Gal4-DAX1 luciferase reporter; inhibition, % at 6.75 µM; 340,000 compounds, 0.99% hits;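 active = inhibition above the mean over all tested compounds plus 3 SD, cut at about 4.2% in these data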;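 also: inhibition shows as a rise in luminescence from relieved DAX1 repression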
Target sequence (P51843 207-470 limits assumed): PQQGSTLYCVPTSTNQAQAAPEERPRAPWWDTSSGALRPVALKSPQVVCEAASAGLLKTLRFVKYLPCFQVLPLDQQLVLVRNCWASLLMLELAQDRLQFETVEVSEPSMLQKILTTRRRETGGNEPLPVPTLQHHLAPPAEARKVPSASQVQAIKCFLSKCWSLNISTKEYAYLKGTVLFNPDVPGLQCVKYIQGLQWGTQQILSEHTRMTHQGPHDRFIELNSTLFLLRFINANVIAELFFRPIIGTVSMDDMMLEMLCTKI
DAX1 inh-2: DAX1 (NR0B1) inhibitors on StAR promoter, primary screen, cell-based, luminescence, SF-1 (NR5A1), full-length DAX-1 | HEK293T StAR-luciferase reporter, SF-1/DAX-1 repression relief | 370,000 compounds, 1.1% hits | inhibition, % at 6.8 µM;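 active = inhibition above the mean over all tested compounds plus 3 SD, cut at about 3.6% in these data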;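 also: higher inhibition means more luminescence from relief of DAX-1 repression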
Hits are given with their value; n = inactive; x = no result given.

SMILES	hgDAF12 agonist	hcDAF-12 act	ssDAF12 agonist	DAX1 inh-1	DAX1 inh-2
S=c1[nH]ccn1-c1c(Cl)cccc1Cl	n	6.5	n	n	n
Cc1occc1C(=O)N/N=C/C=C/c1ccc(N(C)C)cc1	12	n	n	n	3.8
COc1cccc(CNC(=O)CN2CCCc3ccccc32)c1OC	n	n	n	x	n
O=C(O)c1cccnc1SC1CC(=O)N(c2ccccc2)C1=O (centres undefined)	n	n	n	n	n
O=C(NCc1ccccc1)OCCN1C(=O)CCC12CCC(c1ccccc1)CC2 (centres undefined)	n	n	n	x	n
COC(=O)[C@H](CC(C)C)N(CCc1cn(Cc2ccc(C)cc2)nn1)S(=O)(=O)c1ccccc1Br	n	n	n	x	n
CCn1c(SCC(=O)Nc2nc(-c3ccc(C)cc3)cs2)nnc1-c1ccccc1	n	n	n	n	n
S=C(Nc1cccnc1)N1CCc2ccccc21	n	6.4	n	n	n
Cc1cccc(NC(=S)N(CCN(C)C)Cc2cc3cccc(C)c3[nH]c2=O)c1	n	n	n	n	n
COC(=O)c1ccc2nc(-c3ccc(C)cc3)c(CC3CCCCC3)n2c1	n	n	1.8	x	3.9
Cc1ccc(NC(=O)c2ccccc2F)c(NC(=O)c2ccccc2F)c1	n	n	n	7.6	n
COCCNC(=O)[C@]1(C#N)CC(=O)N(C)[C@@H]1c1ccccc1	n	n	n	x	n
COC(=O)C1=C(C)N(C)C(=NCC2CC2)NC1c1ccccc1C(F)(F)F (centres undefined)	n	n	n	x	n
C=CCn1c(COc2ccccc2)nnc1SCC(=O)c1ccc(-c2ccccc2)cc1	n	n	n	x	n
CCOCC(=O)Nc1nc2ccccc2s1	n	n	n	n	n
COc1ccc(NC(=O)c2csc3c2CCCC3)cc1	x	x	x	n	x
O=C(Nc1ncc(Cc2cccc(Cl)c2Cl)s1)C1CCCO1 (centres undefined)	n	n	n	n	n
CCOC(=O)/C(C#N)=C/c1cn(CCOc2ccccc2)c2ccccc12	n	n	6.7	n	n
OCC#CCSc1nnc(-c2ccncc2)o1	n	n	n	n	n
Nc1cc(C(=O)c2ccccc2)ccc1N1CCOCC1	n	n	n	n	n
Cc1cccc(NC(=S)NC(=O)/C=C/c2ccccc2)n1	n	n	n	4.3	n
CCCCCCCCN1C(=O)[C@@H](CC(=O)NCC23CC4CC(CC(C4)C2)C3)C[C@@]2(C(=O)OC)C1=C[C@H](C(C)C)O[C@@H]2C1CC1	n	n	n	x	n
Cc1ccn2cc(-c3cccc(NC(=O)c4cccs4)c3)nc2c1	11	n	n	n	n
Cc1ccccc1N(C)C(=O)C1CCCN1S(=O)(=O)c1cccc2cccnc12 (centres undefined)	n	n	n	x	n
CCOC(=O)[C@]12CCCC=C1N(Cc1ccc(OC)cc1)C(=O)[C@@H]2CC(=O)NCc1ccccc1	n	n	n	x	n
SMILES	hgDAF12 agonist	hcDAF-12 act	ssDAF12 agonist	DAX1 inh-1	DAX1 inh-2
Cc1ccc(C(=O)N/N=C2\CC3CC=CC23)c(C)c1 (centres undefined)	n	n	n	5.7	n
CCN1CCN(C(=O)c2ccc(Cl)c(S(=O)(=O)N(C)c3ccccc3)c2)CC1	n	n	n	6.0	n
COc1ccc(-c2[nH]ncc2CN2CCN(Cc3cccs3)CC2)cc1F	n	n	n	7.8	n
O=C(O)CC(NNC(=O)c1ccccc1)C(=O)Nc1ccc([N+](=O)[O-])cc1 (centres undefined)	n	n	n	8.4	n
CN1CCN(C(=S)Nc2cc([N+](=O)[O-])ccc2Cl)CC1	n	n	n	5.3	n
NC(=O)CN(c1ccc([N+](=O)[O-])cc1)S(=O)(=O)c1ccccc1	n	n	n	4.4	n
Nc1ccc2c(c1Cl)C(=O)c1ccc(N)c(Cl)c1C2=O	n	n	1.1	n	n
CCOC(=O)C1(C(=O)OCC)COC(=O)C1CN1Cc2cc3ccccc3nc2C1 (centres undefined)	n	n	1.0	n	n
COc1ccc(C(O)c2nc(-c3cccs3)cs2)cc1 (centres undefined)	n	n	n	x	n
CCOCCCNC(=O)C(Cc1ccccc1)NS(=O)(=O)c1cccc2nsnc12 (centres undefined)	n	n	n	4.5	n
Cn1c(=O)cc(OCCCC(=O)Nc2cc(-c3ccncc3)ccn2)c2ccccc21	n	n	n	x	x
CC(C)(C)c1ccc(-c2cn(C[C@H](Cc3ccccc3)n3c(=O)c4ccccc4n3Cc3ccccc3)nn2)cc1	n	n	n	x	n
Cc1nn(-c2ccccc2)c(N)c1N=Nc1cccc(S(=O)(=O)N2CCOCC2)c1	n	n	n	n	n
O=C1CCCC(c2ccccc2)N1 (centres undefined)	n	n	n	5.2	n
O=C(Nc1ccccc1C(=O)N/N=C/c1ccccc1)c1ccco1	n	n	n	n	n
CCn1cc(C(=O)N2CCc3ccccc32)c(=O)c2cc(S(=O)(=O)N3CCOCC3)ccc21	n	5.9	n	n	n
Cc1cc(C)c2c(N)c(C(=O)N/N=C/c3ccccc3)sc2n1	n	n	n	8.7	n
COC(=O)c1cc(-c2cccc(C(F)(F)F)c2)c(=O)n2c1CCC2	n	n	n	x	n
CC(c1nnc(SCC(=O)N(C)C2CCS(=O)(=O)C2)n1-c1ccccc1)N(C)C (centres undefined)	n	n	n	n	3.7
CCCCCCP(=O)(O)c1ccccc1	n	n	n	6.1	n
CC(C)n1c(CCC(=O)O)ccc1-c1ccccc1	n	n	n	4.3	n
COc1cc(/C=N/Nc2ccc(C(=O)O)cc2)cc(OC)c1OC	n	n	n	4.3	n
O=C(C1=C(O)C(=O)N(CC2CCCO2)C1c1ccccc1[N+](=O)[O-])c1ccco1 (centres undefined)	n	n	1.2	n	n
CC(C)Oc1ccc(C(=O)Nc2ccc(N3CCCCC3)cc2)cc1	n	n	n	n	n
Cc1c(Cl)cccc1NC(=O)CSc1sc2c(O)cc(=O)[nH]c2c1C#N	n	n	n	4.4	n
CCOC(=O)C1(Cc2ccccc2)CCN(Cc2cccc(C#N)c2)CC1	n	n	n	x	n
